Laboratory results from PubChem BioAssay (NCI).
The panel holds about 79,000 compounds, 15% with a hit somewhere; the sample as a whole holds those more often. The source made the active and inactive calls. No stated cut-off is given here; in the data, active means growth inhibition above about 70%; inactive means the rest.

Columns and labels:
[1] = NCI Yeast Anticancer Drug Screen. Data for the rad52 strain (AID 147);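 further: 0% = growth of vehicle-treated control cultures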; settings: S. cerevisiae rad52 mutant growth inhibition, stronger effect = higher value
Method in brief: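 Here a repair-compromised yeast strain receives each compound; its growth is then quantified and normalised to vehicle-only controls.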

[2] = NCI Yeast Anticancer Drug Screen. Data for the wt1 strain (AID 149);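 further: 0% = growth of vehicle-treated wt1 cultures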; settings: S. cerevisiae wt1 strain (SPY 50644) growth inhibition, stronger effect = higher value
Method in brief: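 Measured: growth of wt1 yeast under compound versus vehicle treatment, reported as inhibition.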

[3] = NCI Yeast Anticancer Drug Screen. Data for the rad50EPP+ strain (AID 151);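 further: 0% = growth of vehicle-treated control cultures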; settings: S. cerevisiae rad50 mutant strain, stronger effect = higher value
Method in brief: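 Read-out is yeast growth inhibition relative to vehicle; cells used were the rad50EPP+ strain.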

[4] = NCI Yeast Anticancer Drug Screen. Data for the mgt1 strain (AID 153); settings: S. cerevisiae mgt1 mutant growth inhibition, stronger effect = higher value
Method in brief: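 Measured: inhibition of mgt1 yeast growth by compound, normalized to vehicle-treated cultures.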

[5] = NCI Yeast Anticancer Drug Screen. Data for the rad50 strain (AID 155);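 further: 0% = growth of vehicle-only cultures of the same strain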; settings: S. cerevisiae rad50 strain growth inhibition, stronger effect = higher value
Method in brief: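 Growth of the mutant yeast was measured after compound exposure and referenced to vehicle-treated cultures.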

[6] = NCI Yeast Anticancer Drug Screen. Data for the mec2-1 strain (AID 157); settings: S. cerevisiae mec2-1 strain, stronger effect = higher value
Method in brief: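 Using mec2-1 yeast: add compound, measure growth, express inhibition versus vehicle-treated cultures.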

[7] = NCI Yeast Anticancer Drug Screen. Data for the rad14 strain (AID 159);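 further: 0% = growth of vehicle-treated control cultures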; settings: S. cerevisiae rad14 strain growth inhibition, stronger effect = higher value
Method in brief: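 Here, inhibition of yeast growth was measured after compound exposure, using a strain with a genetic defect in DNA damage repair and vehicle-treated cultures as the reference.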

[8] = NCI Yeast Anticancer Drug Screen. Data for the sgs1 mgt1 strain (AID 161);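 further: 0% = growth of cultures given vehicle only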; settings: S. cerevisiae sgs1 mgt1 strain, stronger effect = higher value
Method in brief: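 Yeast cells carrying a defined DNA-repair defect were exposed to test compounds. Growth inhibition was measured relative to vehicle-treated controls.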

[9] = NCI Yeast Anticancer Drug Screen. Data for the CLN2oe strain (AID 163);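 further: 0% = growth of vehicle-only control cultures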; settings: S. cerevisiae CLN2oe strain, stronger effect = higher value
Method in brief: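 Whole-cell yeast growth assay. A strain engineered for altered cell-cycle control received compound, and inhibition relative to vehicle-treated cultures was recorded.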

[10] = NCI Yeast Anticancer Drug Screen. Data for the cln2 rad14 strain (AID 165);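 further: 0% = growth equal to vehicle treated cultures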; settings: S. cerevisiae cln2 rad14 strain, stronger effect = higher value
Method in brief: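 Yeast strain cln2 rad14, bearing defects in cell cycle control and DNA repair, serves as the test system; values reflect growth inhibition compared with vehicle.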

[11] = NCI Yeast Anticancer Drug Screen. Data for the bub3 strain (AID 167); settings: S. cerevisiae bub3 mutant strain, stronger effect = higher value
Method in brief: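 Whole-cell yeast assay. The mutant strain was incubated with compounds, and growth inhibition was determined by comparison with vehicle-treated cells.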

[12] = NCI Yeast Anticancer Drug Screen. Data for the mlh1 strain (AID 171);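 further: 0% = growth of vehicle-treated control cultures of the same strain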; settings: S. cerevisiae mlh1 strain growth inhibition, stronger effect = higher value
Method in brief: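 A yeast strain with a defined genetic lesion serves as the test organism. Cultures receive compound or vehicle, and growth is measured.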

[13] = NCI Yeast Anticancer Drug Screen. Data for the sgs1 strain (AID 173);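 further: 0% = growth of vehicle-only control cultures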; settings: S. cerevisiae sgs1 mutant, stronger effect = higher value
Method in brief: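 A genetically defined yeast mutant is incubated with the test compound, and its growth is compared to that of the same strain given vehicle.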

[14] = NCI Yeast Anticancer Drug Screen. Data for the mlh1 rad18 strain (AID 175); settings: S. cerevisiae mlh1 rad18 strain growth inhibition, stronger effect = higher value
Method in brief: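 Steps: expose repair-defective yeast to compound; measure growth; express inhibition against vehicle-treated controls.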

[15] = NCI Yeast Anticancer Drug Screen. Data for the rad18 strain (AID 177); settings: S. cerevisiae rad18 mutant growth inhibition, stronger effect = higher value
Method in brief: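 Measured value is growth inhibition of a yeast strain bearing a DNA repair alteration, referenced to vehicle-treated cells.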

[16] = at 5.0 µM (retest, dose inferred, filed as 0.5)
[17] = at 50.0 µM (retest, dose inferred, filed as 5.0)

Measured: growth inhibition

CC(C)S(=O)(=O)/C=C\S(=O)(=O)C(C)C
active: [1]; at 33.0 µM 75% | [1]; at 100.0 µM 97% | [2]; at 33.0 µM 87% | [2]; at 100.0 µM 98% | [4]; at 100.0 µM 96% | [5]; at 33.0 µM 83% | [5]; [17] 74% | [5]; at 100.0 µM 97% | [6]; at 100.0 µM 93% | [7]; at 100.0 µM 99% | [8]; [17] 76% | [8]; at 50.0 µM 72% | [9]; at 100.0 µM 85% | [11]; [17] 81% | [11]; at 100.0 µM 92% | [12]; at 100.0 µM 96% | [13]; at 33.0 µM 80% | [13]; at 100.0 µM 98% | [14]; [17] 85% | [14]; at 50.0 µM 82.8% | [15]; at 33.0 µM 78% | [15]; at 100.0 µM 93%
inactive: [1]; at 1.2 µM -5% | [1]; at 3.7 µM -7% | [1]; at 11.0 µM 23% | [2]; at 1.2 µM 1% | [2]; at 3.7 µM 19% | [2]; at 11.0 µM 44% | [3]; at 1.2 µM -1% | [3]; at 3.7 µM -11% | [3]; at 11.0 µM 5% | [3]; at 33.0 µM 26% | [3]; at 100.0 µM 25% | [4]; at 1.2 µM 1% | [4]; at 3.7 µM -5% | [4]; at 11.0 µM 15% | [4]; at 33.0 µM 63% | [5]; at 1.2 µM -5% | [5]; at 3.7 µM -5% | [5]; [16] -138% | [5]; at 11.0 µM 14% | [5]; at 50.0 µM 64.8% | [6]; at 1.2 µM 1% | [6]; at 3.7 µM 2% | [6]; [16] -45% | [6]; at 11.0 µM 7% | [6]; at 33.0 µM 58% | [6]; [17] 69% | [6]; at 50.0 µM 62.8% | [7]; at 1.2 µM -3% | [7]; at 3.7 µM 9% | [7]; at 11.0 µM 36% | [7]; at 33.0 µM 55% | [8]; [16] -56% | [9]; at 1.2 µM -6% | [9]; at 3.7 µM -4% | [9]; at 11.0 µM 4% | [9]; at 33.0 µM 28% | [10]; [16] -50% | [10]; [17] -3% | [10]; at 50.0 µM -17.3% | [11]; at 1.2 µM -4% | [11]; at 3.7 µM 1% | [11]; [16] -71% | [11]; at 11.0 µM 5% | [11]; at 33.0 µM 52% | [11]; at 50.0 µM 50.6% | [12]; at 1.2 µM -8% | [12]; at 3.7 µM -1% | [12]; at 11.0 µM 1% | [12]; at 33.0 µM 64% | [13]; at 1.2 µM -5% | [13]; at 3.7 µM -8% | [13]; at 11.0 µM 30% | [14]; [16] -133% | [15]; at 1.2 µM -2% | [15]; at 3.7 µM 5% | [15]; at 11.0 µM 19%
